# Bioassay records: PubChem, National Center for Advancing Translational Sciences (NCATS)
# BAZ2B block – qHTS Assay for Inhibitors of BAZ2B; Bromodomain adjacent to zinc finger domain protein 2B (Homo sapiens), Q9UIF8; AlphaScreen BAZ2B-H3K14Ac peptide displacement; Potency, µM (titrated, usually from 114 µM), for the others: top-dose activity change, negative = inhibition, hits mostly inhibitors; hit rate 4.4% among 360,000; also: % is scaled to controls: 0 for no effect and ±100 for the full control effect; nearly all actives have a fitted effect of over 60% in size
#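 In this displacement format the biotinylated H3(5-23) peptide acetylated at Lys14 serves as ligand at 50 nM, with BAZ2B at 50 nM in PBS pH 7.4 containing 0.01% Tween-20. Donor and acceptor beads are 10 ug/mL final.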
# PLK1 PBD inh – qHTS for Inhibitors of PLK1-PDB (polo-like kinase 1 - polo-box domain): Primary Screen; Plk1 PBD binding of FITC phosphopeptide, fluorescence polarization; AID 720504, 2013; Potency, µM, without a hit: max response, negative = inhibition, most hits filed as inhibitors; hit rate 2.8% among 360,000; Serine/threonine-protein kinase PLK1 (Homo sapiens), P53350; also: series mostly up to about 57 µM; % is scaled to controls: 0 for no effect and ±100 for the full control effect; nearly all actives have a fitted effect of over 65% in size
# JMJD2A Tudor inh – qHTS Assay for Inhibitors of JMJD2A-Tudor Domain | AlphaScreen JMJD2A-Tudor / H3K4me3 peptide binding | Potency, µM (top dose mostly 114 µM), inactives show top-dose activity change, negative = inhibition, most hits filed as inhibitors | hit rate 4.4% among 390,000; also: % is scaled to controls: 0 for no effect and ±100 for the full control effect; nearly all actives have a fitted effect of over 50% in size
# G9a inh – qHTS Assay for Inhibitors of Histone Lysine Methyltransferase G9a. Potency, µM (top dose mostly 102 µM), for the others: top-dose activity, negative = inhibition, most hits filed as inhibitors. hit rate 8.8% among 350,000. AID 504332, 2011. Histone-lysine N-methyltransferase EHMT2 (Homo sapiens), Q96KQ7. G9a H3K9 monomethylation, AlphaScreen, 2 h; also: % is scaled to controls: 0 for no effect and ±100 for the full control effect; nearly all actives have a fitted effect of over 75% in size
# Target sequence (Q96KQ7 913-1193 limits assumed): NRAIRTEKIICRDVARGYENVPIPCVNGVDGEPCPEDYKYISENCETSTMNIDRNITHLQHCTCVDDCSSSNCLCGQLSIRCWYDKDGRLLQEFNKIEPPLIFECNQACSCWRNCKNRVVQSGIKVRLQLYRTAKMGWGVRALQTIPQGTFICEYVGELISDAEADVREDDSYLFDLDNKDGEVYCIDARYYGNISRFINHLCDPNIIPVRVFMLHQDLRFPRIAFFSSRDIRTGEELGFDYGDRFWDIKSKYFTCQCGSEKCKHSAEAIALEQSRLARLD
#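 G9a (20 nM) preincubated 15 min RT with compounds, then 500 nM biotinylated H3K9 peptide and 20 uM SAM added; 2 h RT reaction. Monomethyl-H3K9 product detected by AlphaScreen with anti-H3K9me1 antibody, streptavidin donor and anti-rabbit IgG acceptor beads.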
# Sfp PPTase inh – qHTS Assay for Inhibitors of Bacillus subtilis Sfp phosphopantetheinyl transferase (PPTase) | Biochemical Sfp PPTase activity, qHTS | Potency, µM, without a hit: largest response in the series, negative = inhibition, actives largely listed as inhibitors | hit rate 3.5% among 310,000 | AID 1490, 2009;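 also: the enzyme is Sfp with the accession as filed and its product quenches rhodamine fluorescence; 0% = enzyme reaction without inhibitor and -100% = no enzyme wells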
#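 With Hepes-Na pH 7.6 buffer containing 10 mM MgCl2, Sfp (15 nM) modified BHQ-2-YbbR (12.5 uM) using rhodamine-CoA (5 uM). Two reads 30 minutes apart at 525/598 nm yielded each well's rate.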
# HP1b binding inh – HTS for Inhibitors of HP1-beta Chromodomain Interactions with Methylated Histone Tails; AlphaScreen HP1-beta / biotin-H3K9me3 peptide binding; AID 540317, 2011; Chromobox protein homolog 1 (Homo sapiens), P83916; Potency, µM (highest dose often 114 µM), without a hit: at the top dose activity change, negative = inhibition, hits mostly inhibitors; hit rate 0.56% among 390,000; also: nearly all actives have a fitted effect of over 70% in size
# Target sequence (P83916 whole entry, looked up): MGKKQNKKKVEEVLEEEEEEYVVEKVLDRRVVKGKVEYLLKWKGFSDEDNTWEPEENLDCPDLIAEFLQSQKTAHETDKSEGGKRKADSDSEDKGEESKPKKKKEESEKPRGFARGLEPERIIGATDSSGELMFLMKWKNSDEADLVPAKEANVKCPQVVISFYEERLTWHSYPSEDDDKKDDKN
#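 HP1-beta protein (50 nM final) preincubated 30 min at room temperature with biotinylated H3(1-18)K9me3 peptide (50 nM) in PBS pH 7.4, 0.01% Tween-20, then compound added for 30 min. AlphaScreen streptavidin donor/nickel chelate acceptor beads (10 ug/mL final), 30 min dark, luminescence read.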
# * hit, by the source's call; ? = inconclusive; . = not tested or not shown; [ ] = remark or other dose. Rows were chosen to be rich in hits. Some 12% of all compounds tested hit in one or more screens of this group. Calls follow the shape of the dose curve; as a rule, active = well fitted curve in the direction sought with a large enough effect; inconclusive = small, poorly fitted or top-dose-only effect, or another doubt; inactive = no such curve, though single readings can be large; an effect the other way counts as inactive or inconclusive. Potency is read from the fitted curve at half-maximal effect.
SMILES,BAZ2B block,PLK1 PBD inh,JMJD2A Tudor inh,G9a inh,Sfp PPTase inh,HP1b binding inh
CCN1C(=O)/C(=C\c2ccncc2)SC1=Nc1ccc(C)c(C)c1,32µM*,-1%,50µM*,?,-40%,?
O=C(NCCN1CCNC1=O)C1CCC(=O)N(Cc2cccc(C(F)(F)F)c2)C1 (stereo not given),-3%[57.1 µM],-18%,1%,-9%,4%,23%
Cc1cc(Cl)c2c(c1)[C@]1(C(=O)N2)[C@@H]2C(=O)N(Cc3ccccc3)C(=O)[C@@H]2[C@@H]2CCCN21,?,-16%,-31%[57.1 µM],45µM*,-14%,18%
N#CC/C(N)=N/Nc1nc2ccccc2nc1Cc1ccccc1,-16%,-19%,?,50µM*,-9%,-5%[57 µM]
CN(C)CCC[C@@]1(c2ccc(F)cc2)OCc2cc(C#N)ccc21,.,-3%,35µM*,17%[59 µM],13%,?
O=C(NC(=S)NCC1CCCO1)c1ccccc1Br (stereo not given),1%,-5%,-4%,13%[59 µM],3%,15%
COCCN(CCOC)Cc1cc(=O)oc2cc(C)cc(C)c12,.,-10%,.,.,.,.
COc1cc(OC)c(NC(=O)c2noc3c2CSc2ccccc2-3)cc1Cl,18%,.,2%,1.6µM*,.,61%
NC(=O)C[C@@H]1N[C@]2(C(=O)Nc3ccccc32)[C@@H]2C(=O)N(c3cc(C(F)(F)F)ccc3Cl)C(=O)[C@H]12,-2%,-1%,-19%,50µM*,14%,33%
COc1ccc(OC(=O)c2ccc(OC)c(S(=O)(=O)N3CCOCC3)c2)cc1,-9%,2%,-10%,?,7%,23%
O=S(=O)(CCOc1ccccc1)N1CCOCC1,6%,-4%,4%,79µM*,2%,16%
CCOc1ccc(N2C(=O)C3Sc4[nH]c(=O)sc4C(/C=C/c4ccccc4)C3C2=O)cc1 (stereo not given),45µM*,?,40µM*,11µM*,-25%,?
COc1ccc(-c2cc(=O)c3ccccc3o2)cc1OC,.,.,.,.,35µM*,.
O=C(O)c1cnn2c(C(F)(F)F)cc(-c3ccco3)nc12,-32%,-4%,20µM*,50µM*,4%,20%
CC1CCCCC12NC(=O)N(CC(=O)N1CCN(S(=O)(=O)c3ccc(Cl)s3)CC1)C2=O (stereo not given),.,-2%,.,.,.,.
COc1ccccc1NC(=O)C(C)OC(=O)CCCc1c[nH]c2ccccc12 (stereo not given),?,0%,?,?,.,-21%
Nc1nc(NCCN2CCOCC2)nc(NCc2ccccc2)c1[N+](=O)[O-],-14%,-4%,-16%,-5%,6%,46%
COc1ccc(NC(=O)CN2CCN(CC(=O)Nc3ccccc3Cl)CC2)cc1Cl,-12%,-5%,-5%[57.1 µM],.,-4%,9%
O=S(=O)(c1ccccc1)c1nc(-c2cccs2)oc1SCc1ccccc1Cl,-10%,.,9%,-25%[59 µM],.,42%
COC(=O)c1ccc2c(c1)SC1=C(CCCC1=O)N2,40µM*,-23%,-36%,?,-4%,-28%
COc1ccc(-c2onc(C)c2C)cc1S(=O)(=O)N1CCN(c2ccc(Cl)cc2)CC1,-2%,.,-25%,4%[59 µM],.,1%
CC1(C)C(c2cccs2)=[N+]([O-])C2(CCCCC/C2=N\NC(N)=S)N1O (stereo not given),26%,-2%,0%,8%,89µM*,28%
C/C(=N\NC(=S)Nc1ccccc1)C1Cc2ccccc2C(=O)O1 (stereo not given),?,-24%,-34%,.,22µM*,-5%
COc1ccccc1N1CCN(C(=O)CSc2ncccc2-c2nc3ccccc3[nH]2)CC1,-36%,-11%,-31%,45µM*,3%,39%
Cc1ccc(CNC(=O)Cn2c(=O)oc3ccccc32)o1,-8%,-6%,-9%,.,-30%,18%
SMILES,BAZ2B block,PLK1 PBD inh,JMJD2A Tudor inh,G9a inh,Sfp PPTase inh,HP1b binding inh
O=C(NNc1ccc([N+](=O)[O-])cc1)Nc1ccccc1,-27%,?,-30%,?,?,?
CCn1cc(Cl)c(C(=O)NNC(=O)CCn2ccc([N+](=O)[O-])n2)n1,-29%,3%,6%,?,9%,27%
CSc1ccccc1OCc1cc(C(=O)N(C)Cc2ccc3nsnc3c2)no1,2%,-10%,-17%,.,-2%,21%
CCOc1ccc(C2=Nn3c(nnc3-c3ccccn3)SC2)cc1,20µM*,-3%,35µM*,?,?,46%
CCC(CO)Oc1cc(NCc2ccc(C(C)(C)C)cc2)c2ncn(C(C)C)c2c1 (stereo not given),.,-16%,25µM*,.,.,-17%
COc1cc(NC(=O)CSC2=Nc3ccccc3N=C(c3ccc(F)cc3)C2)cc(OC)c1,1%,.,-12%,-2%[59 µM],.,11%[57 µM]
Cc1cccc(NC(=S)NNC(=O)c2ccc3c(c2)OCO3)c1,-10%,-8%,-24%,45µM*,3%,25%
C/C(Cc1ccccc1)=N\NC(=O)CNC(=O)c1ccc(Br)cc1,-1%,27µM*,-28%,-2%[59 µM],6%,3%
COc1ccccc1CNC(=O)c1cn(C)c2ccc(S(=O)(=O)N3CCC(C)CC3)cc2c1=O,.,.,-13%,?,.,27%
O=[N+]([O-])c1ccccc1/C=N/N1CCN(c2ccccn2)CC1,13µM*,-10%,?,?,5%,-11%
FC(F)(F)c1ccccc1CN1CCCC(N2CCN(c3ccccc3)CC2)C1 (stereo not given),?,4%,-33%,.,13%,12%
COc1ccc(Cl)cc1NC(=O)c1c(NCc2cccnc2)sc2c1CCC(C)C2 (stereo not given),-16%,.,?,?,.,?
COc1ccc(CNC(=O)c2sc(=S)n(-c3ccc(OC)cc3)c2N)cc1,?,?,?,?,20µM*,?
